Most compounds without a hit are left out; they make up all but 7% or so of the library.
rCAG RNA binder = r(CAG) repeat RNA binding. 370,000 tested, 1.3% active. inhibition, % at 3 µM. AID 651821. TO-PRO-1 dye displacement fluorescence;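 active = inhibition above the plate cutoff, the mean of all test compounds on that plate plus 3 SD, cut at about 35% in these data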;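 note: higher means more dye released from RNA so lower well fluorescence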
AHR act = activates the human aryl hydrocarbon receptor. P35869. AHR-responsive luciferase reporter cells, luminescence. activation, % at 5 µM. 320,000 tested, 2.5% active. AID 2796; in the data active = activation above about 47%
Target sequence (P35869 whole entry, looked up): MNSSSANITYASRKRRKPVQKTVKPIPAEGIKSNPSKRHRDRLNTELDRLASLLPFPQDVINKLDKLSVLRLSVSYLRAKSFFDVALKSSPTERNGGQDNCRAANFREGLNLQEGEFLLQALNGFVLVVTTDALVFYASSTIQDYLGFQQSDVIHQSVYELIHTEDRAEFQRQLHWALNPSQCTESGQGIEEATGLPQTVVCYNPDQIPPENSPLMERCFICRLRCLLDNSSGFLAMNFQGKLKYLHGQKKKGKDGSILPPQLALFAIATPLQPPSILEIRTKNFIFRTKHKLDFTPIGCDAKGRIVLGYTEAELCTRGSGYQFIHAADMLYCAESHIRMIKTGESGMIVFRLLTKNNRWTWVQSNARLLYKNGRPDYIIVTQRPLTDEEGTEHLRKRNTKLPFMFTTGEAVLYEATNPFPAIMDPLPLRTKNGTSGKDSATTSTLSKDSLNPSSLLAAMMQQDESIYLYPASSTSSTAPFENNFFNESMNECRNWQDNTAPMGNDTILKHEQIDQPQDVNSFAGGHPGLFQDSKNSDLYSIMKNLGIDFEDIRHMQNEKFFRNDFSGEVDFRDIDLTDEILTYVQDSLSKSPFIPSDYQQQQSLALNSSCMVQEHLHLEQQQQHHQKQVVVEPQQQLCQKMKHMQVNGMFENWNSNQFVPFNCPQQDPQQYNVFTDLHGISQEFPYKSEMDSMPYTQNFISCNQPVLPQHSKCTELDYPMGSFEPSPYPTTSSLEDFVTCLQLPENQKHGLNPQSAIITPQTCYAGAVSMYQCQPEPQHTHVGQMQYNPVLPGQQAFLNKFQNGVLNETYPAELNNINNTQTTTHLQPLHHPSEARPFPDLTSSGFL
ADAM10 inh = inhibitors of human ADAM10 | O14672 | recombinant ADAM10, EDANS/DABCYL FRET peptide cleavage, 3 h | inhibition, % at 7 µM | 370,000 tested, 0.62% active;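 active = inhibition above a per-campaign cutoff equal to the mean of compounds falling between control-based bounds plus 3 SD, cut at about 20% in these data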
ADAM17 inh = inhibits human ADAM17 | inhibition, % at 6.95 µM | recombinant ADAM17, EDANS/DABCYL FRET peptide cleavage | P78536 | 370,000 tested, 0.83% active;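 active = inhibition above the mean of compounds lying between control limits plus 3 SD, set per campaign, cut at about 8.5% in these data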
GRIN3A LBD mod = modulators (binders) of human NR3A ligand-binding domain; NR3A LBD differential scanning fluorimetry, Tm shift; 0% = protein alone, 100% = glycine-bound protein; Tm shift relative to glycine control, % at 25 µM; 340,000 tested, 2.5% active;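 active = melting temperature shift of at least 10% of the positive control shift, at one fixed dose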
proKLK7 act = activators of human kallikrein-7 zymogen; P49862; purified proKLK7, EDANS-DABCYL substrate fluorescence; 100% is mature enzyme control, 0% vehicle; activation, % at 7 µM; 370,000 tested, 0.9% active; AID 652039;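 active = activation above the mean of all tested compounds plus 3 SD, computed per campaign excluding outliers beyond control limits, cut at about 13% in these data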
Numbers stand for hits; n = inactive; x = no result given.

SMILES	rCAG RNA binder	AHR act	ADAM10 inh	ADAM17 inh	GRIN3A LBD mod	proKLK7 act
CC(C)(C)OC(=O)N(Cc1ccccc1)Cc1ccccc1OCc1cccc(NC(=O)C2CCC2)c1	n	x	n	n	n	n
Cc1ccc([C@H](C)NC(=O)C2=C(N)N(S(=O)(=O)c3ccc(C)cc3)C(C(=O)c3ccccc3)C2c2ccccc2Cl)cc1 (some centres not stated)	x	x	n	n	x	x
O=S(=O)(Nc1nc2ccccc2nc1Nc1cccc(S(=O)(=O)N2CCCCC2)c1)c1ccccc1	n	n	n	n	13.0	n
CS(=O)(=O)N(Cc1ccc(Cl)cc1)c1ccc(C(=O)N/N=C/c2cc3ccccc3nc2Cl)cc1	n	n	n	n	10.2	n
CCOC(=O)C1=C(C)NC(C)=C(C(=O)OC)C1c1cccc([N+](=O)[O-])c1 (configuration not stated)	n	n	n	n	n	n
Cc1csc2ncc(C(=O)Nc3ccccc3F)c(=O)n12	n	60	n	n	n	n
COc1ccc(Cl)cc1NC(=O)Nc1cnccn1	n	53	n	n	n	n
CC(C)C[C@H]1COc2cc(Br)ccc2S(=O)(=O)N1Cc1cn(Cc2ccc(C(F)(F)F)cc2)nn1	n	x	n	n	x	n
CN(CCOC(=O)c1cc2ccccc2o1)C1CN(Cc2cn(Cc3ccc([N+](=O)[O-])cc3)nn2)S(=O)(=O)C1 (configuration not stated)	n	x	n	n	x	n
CCN(CC)C(=O)CSc1nnc(-c2ccc(C(C)(C)C)cc2)n1Cc1ccco1	n	x	n	n	x	n
O=c1c2ccccc2n(Cc2ccno2)n1[C@@H](Cc1ccccc1)Cn1cc(C2CCCC2)nn1	n	x	n	n	x	n
NC(=O)NN=C1CCC(O)CC1CC(=O)O (configuration not stated)	n	x	n	n	x	n
CCOc1ccc(Nc2nc(NCc3ccco3)nc(N)c2[N+](=O)[O-])cc1	n	n	n	n	12	n
O=C(Cn1nnc(-c2ccncc2)n1)Nc1ccc(Oc2ccccc2)cc1	n	x	n	n	x	n
COc1ccc(CCNS(=O)(=O)c2cccc(S(=O)(=O)N3CCCC3)c2)cc1OC	n	x	n	n	14.2	n
O=C(NNC(=O)c1ccccc1F)c1ccc(-c2ccc(Cl)cc2)o1	n	68	n	n	n	n
COc1ccc(-c2nnc(SCC(=O)N3CCCC3=O)n2N)cc1OC	n	n	n	n	19	n
CC(C)Cn1c(CN2C(=O)c3ccccc3C2=O)nc2ccccc2c1=O	n	n	n	n	20	n
CCCC1CCC2(CC1)CCC2OC(=S)Nc1ccccc1OC (configuration not stated)	x	x	n	n	x	x
C[C@@H]1COc2cc(Br)ccc2S(=O)(=O)N1Cc1cn(CCC2OCCO2)nn1	n	x	n	n	x	n
CN=C(Nc1cccnc1)c1cccc(C(F)(F)F)c1	n	n	n	n	n	n
Cc1ccc(C)c(-c2cc(C(=O)Nc3sc(C)c(C)c3C(N)=O)c3ccccc3n2)c1	n	n	n	n	14.1	n
Cc1ccc2nc(NCc3ccccc3)c(C=O)c(=O)n2c1	n	n	n	n	14	n
Cc1c(NC(=O)CSc2ccc(Cl)cc2)cccc1-c1nc2cc(Cl)ccc2o1	n	97	n	n	18	n
Cc1cc(-c2cccc([N+](=O)[O-])c2)nc2ccc3ccccc3c12	n	n	n	n	27	n
SMILES	rCAG RNA binder	AHR act	ADAM10 inh	ADAM17 inh	GRIN3A LBD mod	proKLK7 act
Fc1ccccc1N1CCN(C2CCCN(Cc3cccc(C(F)(F)F)c3)C2)CC1 (configuration not stated)	n	n	n	n	n	n
CCCCN1CC(COCc2ccccc2)Oc2ccccc2S1(=O)=O (configuration not stated)	n	x	n	n	17	n
CCCCCc1ccc(CC(=O)N2CCOCC2)cc1	n	n	n	n	n	n
Cc1ccc(-c2cc(=O)c3ccccc3[nH]2)cc1	n	50	n	n	n	n
Cc1ccc(-c2cc(N)n(-c3ccc(C)cc3)n2)cc1	n	52	n	n	n	n
COc1ccc2nc(-c3ccccc3)cc(OC)c2c1	n	64.4	n	n	n	n
O=C(Nc1ccc(Cl)cc1)Nc1nc(-c2ccccc2)cs1	n	n	n	n	11.5	n
COc1ccc(-c2cn3c(C)c(C(=O)N4CCCc5ccccc54)sc3n2)cc1	n	n	n	n	n	n
CCC(=O)Nc1ccc(NC(=S)NC(=O)/C=C/c2ccccc2)cc1	n	n	n	n	14.7	n
CN(Cc1c(C(=O)N/N=C/c2ccc(O)cc2)nnn1-c1nonc1N)c1ccccc1	n	n	n	n	24.1	n
COC(=O)[C@]12C[C@H](CC(=O)N3CCCCC3)C(=O)N(CCC3=CCCCC3)C1=C[C@H](C(C)(C)C)O[C@@H]2C	n	x	n	n	x	n
Cc1ccc(NC(=O)CSc2n[nH]c(C)c2[N+](=O)[O-])cc1C	n	n	n	n	19	n
CCN(CC)c1ccc(-c2nc3cnccn3c2NC2CCCC2)cc1	n	69	n	n	n	n
O=C(Nc1ccc(NC(=O)c2cccs2)c(Cl)c1)c1cccs1	n	n	n	n	13	n
Cc1ccc(Cl)cc1NC(=O)c1cc2ccccc2cc1O	n	n	n	n	30	n
O=C(N[C@H](Cc1ccccc1)C(=O)N1CCCN(Cc2ccccc2F)CC1)[C@H]1O[C@@H](n2ccc(=O)[nH]c2=O)[C@H](O)[C@@H]1O	n	x	n	n	x	n
C[C@@H]1ON(C)[C@H]2C[C@H]3c4[nH]c5cccc(-c6ccc7c(c6)OCO7)c5c4CCN3C(=O)[C@@H]12	n	x	n	n	x	n
Nc1nonc1-n1nnc(C(=O)N/N=C/c2ccccn2)c1-c1ccccc1	n	x	n	n	n	n
COc1ccc(C=CC(=O)c2cc(O)ccc2O)cc1	n	x	n	n	32	n
CCOC(=O)Cc1c(C)nc2c(-c3ccc(OC)cc3)c(C)nn2c1C	n	n	n	n	n	n
CN(C(=O)c1cccc(NC(=O)Cc2cccc(NC(=O)C3CCN(C(=O)c4ccccc4)CC3)c2)c1)C1CC1	n	x	n	n	n	n
COc1ccc(S(=O)(=O)N(C(=O)c2ccco2)c2cc3sc(=O)oc3c3ccccc23)cc1	97.9	n	n	n	n	n
O=C(CN1C(=O)c2cccc3cccc1c23)Nc1cccnc1	n	53.8	n	n	n	n
CN(Cc1c(C(=O)N/N=C/c2ccccc2F)nnn1-c1nonc1N)c1ccccc1	n	n	n	n	11.6	n
Cc1ccc(OCC(=O)Nc2nnc(S(=O)(=O)N3CCCCCC3)s2)cc1	n	n	n	n	n	n
SMILES	rCAG RNA binder	AHR act	ADAM10 inh	ADAM17 inh	GRIN3A LBD mod	proKLK7 act
CC(C)CNS(=O)(=O)c1ccc(S(=O)(=O)N2CCCN(Cc3ccccc3)C2)cc1	x	n	x	x	13	x
O=C1NC(=O)/C(=C\c2ccc(Br)o2)S1	n	n	n	n	n	n
CC1CCN(Cc2c(C(=O)N/N=C/c3cc(Br)ccc3O)nnn2-c2nonc2N)CC1	n	n	n	n	13	n
O=C(Nc1nc(-c2ccccn2)cs1)c1ccc(Cl)s1	n	n	n	n	19	n
CCn1c2ccccc2c2cc(C=NNC(=O)CSc3nc4ccccc4c(=O)n3-c3ccccc3)ccc21	n	x	n	n	x	n
C[C@H](O)[C@@H]1C(=O)N2CCc3c([nH]c4cccc(-c5ccccc5)c34)[C@@H]2C[C@@H]1N(C)C(=O)c1ccco1	n	x	n	n	x	n
CCN(CC)Cc1c(C(=O)N/N=C/c2cccs2)nnn1-c1nonc1N	n	n	n	n	n	n
CCCCOc1ccc(C(=O)NCC(=O)OCCCOC(=O)CNC(=O)c2ccc(OCCCC)cc2)cc1	n	x	n	n	x	n
Cc1cc(C)c2nc(-c3ccccn3)cc(C(=O)NCc3ccco3)c2c1	n	69	n	n	n	n

Compound activity (PubChem BioAssay)
